# Assay results as given in PubChem BioAssay (Tox21).
# Values joined by “and” are separate entries in the source; they are usually repeats but may differ in a detail not shown here. Identical values can stand only once. Inconclusive results are not listed. A call without a number means that no potency is given here. Some compounds were tested as several samples or in several runs, with calls that do not always agree. Active and inactive are the calls of the source. Calls come from the whole dose curve; as a rule, active = well fitted activation curve with a large enough effect in the repeat runs; inconclusive = weak or mixed curves; inactive = flat fitted curve, though single readings scatter.
# Experiment: A CellTox Green Cytotoxicity Assay to monitor cytotoxicity in HepG2 cells - 24 hour (AID 1224878); note: nearly all actives have a fitted effect of over 45% in size
# Conditions: CellTox Green fluorescence; series mostly up to 76.8 µM
# Source text: National Center for Advancing Translational Sciences [NCATS]
# NIH Chemical Genomics Center [NCGC]
# U.S. Environmental Protection Agency [EPA]
# National Institutes of Environmental Health Sciences [NIEHS]
# National Toxicology Program [NTP]
# Cell-based models are critical for drug discovery. Determining the natural cytotoxic effects resulting from test compounds is an essential research activity. A CellTox Green Cytotoxicity Assay to monitor cytotoxicity in real time of continues cell culture during 40 hours of the compound treatment was used to screen Tox21 10K library compounds in HepG2 cells. CellTox Green Cytotoxicity Assay is a nonlytic, homogeneous, biofluorescent method to measure cytotoxicity in cell culture after experimental manipulation. The assay system uses a proprietary asymmetric cyanine dye that is excluded from viable cells but preferentially stains the dead cell's DNA. […] Viable cells produce no appreciable increases in fluorescence. Therefore, the fluorescence signal produced by the binding interaction with dead cell DNA is proportional to cytotoxicity.
# The mixture of HepG2 cell suspension and reagents were dispensed at 600cells/6 ul/well in 1536-well tissue culture treated black solid bottom plates using a Multidrop dispenser. After the assay plates were incubated at a 37 C/5% CO2 incubator for 5 hours, 23 nL of compounds dissolved in DMSO, positive and negative controls was transferred to the assay plate by a pintool work station. The plates were incubated at 37 C for 40 hours. The fluorescence intensity were measured at 0h, 8h, 16h, 24h, 32h and 40h time points using ViewLux plate reader during compound treatment.
# Potency is the fitted concentration of half-maximal effect.
row,SMILES,Potency
1,O=C(O)c1c(Cl)cccc1Cl,inactive
2,CCCCCCCCCCCC[N+](C)(C)CCCCCCCCCCCC,7.76 µM (active)
3,N/C(=N\N=C\c1ccc(Cl)cc1)N/N=C/c1ccc(Cl)cc1,21.3 µM (active)
4,Cc1nc(-c2ccc3c(c2)CCN(CCC2CCC(NC(=O)/C=C/c4ccc(F)cc4)CC2)CC3)no1 (stereo not given),inactive
5,CCOC(=O)c1nc(C(Cl)(Cl)Cl)n(-c2ccc(Cl)cc2Cl)n1,inactive
6,CC(C)(C)c1ccc(C(=O)O)cc1,inactive
7,O=[N+]([O-])c1cc([N+](=O)[O-])c2ccc(S(=O)(=O)O)cc2c1O,inactive
8,CCCCCCCCCOC(=O)c1ccc(O)cc1,48.3 µM (active)
9,C/C(=C(/OCCOc1ccc(Cl)cc1)c1ccc(Cl)cc1Cl)n1ccnc1,inactive
10,COc1cc(-c2ccc(N=C=O)c(OC)c2)ccc1N=C=O,inactive
11,Cc1onc(-c2c(Cl)cccc2Cl)c1C(=O)N[C@@H]1C(=O)N2[C@@H]1SC(C)(C)[C@@H]2C(=O)O,inactive
12,Cc1ccc2oc(CN(Cc3ccccc3)C(=O)Nc3c(F)cc(F)cc3F)c(-c3ccc(Cl)cc3)c2c1,inactive
13,O=C1c2ccccc2Cc2ccccc21,inactive
14,Nc1c2ccccc2nc2ccccc12,10.7 µM (active)
15,CCCCCCCCOC(=O)c1ccc(O)cc1,inactive and 43.6 µM (active)
16,Cc1cccc(N(C)C(=S)Oc2ccc3c(c2)C2CCC3C2)c1 (stereo not given),inactive
17,CCC(C)(C)C1CCCCC1OC(C)=O (stereo not given),inactive
18,Cc1cccc(S(=O)(=O)O)c1C,inactive
19,O=c1[nH]cnc2nc[nH]c12,inactive
20,Nc1c(Cl)cc(Cl)cc1Cl,inactive

row,SMILES,Potency
1,CC(C)=CCOc1ccc(/C=C/C(=O)c2ccc(OCC=C(C)C)cc2OCC(=O)O)cc1,inactive
2,CN(C)CCCOC1(Cc2ccccc2)CCCCCC1,inactive
3,CC/C(=C(\c1ccc(O)cc1)c1ccc(OCCN(C)C)cc1)c1ccccc1,55.1 µM (active)
4,CN1CCN(CCC(=O)N2c3ccccc3Sc3ccc(C(F)(F)F)cc32)CC1,15.1 µM (active)
5,CCCC/C=C/CCCCO,inactive
6,C[C@]12CCC(=O)C=C1CC[C@@H]1[C@@H]2[C@@H](O)C[C@@]2(C)[C@H]1CC[C@]2(O)C(=O)COC(=O)CCC(=O)O,inactive
7,CCCCCCCCS(=O)C(C)Cc1ccc2c(c1)OCO2 (stereo not given),inactive
8,Cc1cc(O)c2ccccc2c1O,13.4 µM (active)
9,[O-][n+]1ccccc1SSc1cccc[n+]1[O-],1.47 µM (active)
10,CCCCN(CCCC)C(=O)N(CCCC)CCCC,inactive
11,N#CC1(c2ccc(F)cc2)CCC(=O)CC1,inactive
12,CC1=C(C(=O)OC(C)C)C(c2cccc([N+](=O)[O-])c2)C(C(=O)OC2CN(C(c3ccccc3)c3ccccc3)C2)=C(N)N1 (stereo not given),23.9 µM (active)
13,Oc1ccc(C2(c3ccc(O)cc3)CC3CC2C2CCCC32)cc1 (stereo not given),inactive
14,CCCCCCOC(=O)c1ccc(O)cc1,43.7 µM (active) and 9.77 µM (active)
15,CN(C)c1ccc(C2(c3ccc(N(C)C)cc3)OC(=O)c3cc(N(C)C)ccc32)cc1,inactive
16,NNc1nc(-c2ccc(N)cc2)cs1,inactive
17,CCOC(=O)O[C@]1(C(=O)OCCl)CC[C@H]2[C@@H]3CCC4=CC(=O)C=C[C@]4(C)[C@H]3[C@@H](O)C[C@@]21C,inactive
18,CCN(C(=O)c1cc(C)cc(OC[C@H](C)Nc2ccncc2)c1)C(C)C,inactive
19,O=c1cc(-c2ccc(O)cc2)oc2cc(O)cc(O)c12,inactive and 34.7 µM (active)
20,CC(C)C(C)(C)C(C)(C)C(C)(C)S,inactive
